Results filed as inconclusive are left out. Active and inactive are the calls of the source. Calls come from the whole dose curve; as a rule, active = well fitted curve in the direction sought with a large enough effect in the repeat runs; inconclusive = weak or mixed curves; inactive = no such curve, though single readings can be large; an effect the other way counts as inactive or inconclusive.
What was measured:
[1] = A CellTox Green Cytotoxicity Assay to monitor cytotoxicity in HEK293 cells - 40 hour (AID 1224871); note: nearly all actives have a fitted effect of over 45% in size
Summary of the method: (§1)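 Fluorescence intensity, read at 0, 8, 16, 24, 32 and 40 h of compound treatment, reflected dye binding to DNA of dead HEK293 cells; compounds (23 nL, DMSO) were added 5 h after plating cells with reagent.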

[2] = qHTS RealTime-Glo MT Cell Viability Assay in HEK293 cells - 16 hour (AID 1224872); note: top concentration of the series differs between compounds; nearly all actives have a fitted effect of over 50% in size
Summary of the method: (§2)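 HEK293 cells seeded with NanoLuc/prosubstrate reagent, rested 5 h at 37 C, then dosed and kept at 37 C up to 40 h. Nonlytic real-time luminescence from viable cells read at 0, 8, 16, 24, 32 and 40 h.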

[3] = qHTS RealTime-Glo MT Cell Viability Assay in HepG2 cells - 8 hour (AID 1224873); note: nearly all actives have a fitted effect of over 55% in size
Summary of the method: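 HepG2 cells mixed with RealTime-Glo MT reagents (NanoLuc plus cell-permeant prosubstrate) were seeded at 600 cells/well, incubated 5 h at 37 C/5% CO2, then pinned with compounds in DMSO; nonlytic luminescence tracked viability during 40 h treatment.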

[4] = qHTS RealTime-Glo MT Cell Viability Assay in HEK293 cells - 40 hour (AID 1224874); settings: RealTime-Glo luminescence; max response: active compounds read low; note: nearly all actives have a fitted effect of over 50% in size
Summary of the method: (§3)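 Viable HEK293 cells reduce a cell-permeant prosubstrate; the product diffuses out and is consumed by NanoLuc in the medium to give light. Compounds went in after a 5 h incubation and plates were read over the treatment course.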

[5] = A CellTox Green Cytotoxicity Assay to monitor cytotoxicity in HEK293 cells - 24 hour (AID 1224875); note: series mostly up to about 77 µM; nearly all actives have a fitted effect of over 45% in size
Summary of the method: as §1

[6] = A CellTox Green Cytotoxicity Assay to monitor cytotoxicity in HepG2 cells - 16 hour (AID 1224876); note: nearly all actives have a fitted effect of over 45% in size
Summary of the method: (§4)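 Using 1536-well format, dye-containing HepG2 suspension was seeded, allowed 5 h at 37 C/5% CO2, dosed by pintool with compounds, positive and negative controls, and imaged for fluorescence across 40 h.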

[7] = qHTS RealTime-Glo MT Cell Viability Assay in HepG2 cells - 32 hour (AID 1224877); note: nearly all actives have a fitted effect of over 55% in size
Summary of the method: (§5)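 HepG2 cells (600/well) were dispensed with RealTime-Glo reagents, incubated 5 h at 37 °C, then treated with compounds in DMSO for up to 40 h. Nonlytic NanoLuc luminescence reflecting viable cells was read at each stated time point.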

[8] = A CellTox Green Cytotoxicity Assay to monitor cytotoxicity in HepG2 cells - 24 hour (AID 1224878); note: nearly all actives have a fitted effect of over 45% in size
Summary of the method: as §4

[9] = A CellTox Green Cytotoxicity Assay to monitor cytotoxicity in HepG2 cells - 40 hour (AID 1224879); note: nearly all actives have a fitted effect of over 40% in size
Summary of the method: as §4

[10] = qHTS RealTime-Glo MT Cell Viability Assay in HEK293 cells - 0 hour (AID 1224880)
Summary of the method: as §3

[11] = A CellTox Green Cytotoxicity Assay to monitor cytotoxicity in HEK293 cells - 32 hour (AID 1224881); note: nearly all actives have a fitted effect of over 40% in size
Summary of the method: as §1

[12] = A CellTox Green Cytotoxicity Assay to monitor cytotoxicity in HepG2 cells - 32 hour (AID 1224883); note: nearly all actives have a fitted effect of over 50% in size
Summary of the method: as §4

[13] = A CellTox Green Cytotoxicity Assay to monitor cytotoxicity in HEK293 cells - 8 hour (AID 1224884); note: nearly all actives have a fitted effect of over 35% in size
Summary of the method: as §1

[14] = qHTS RealTime-Glo MT Cell Viability Assay in HepG2 cells - 16 hour (AID 1224885); note: nearly all actives have a fitted effect of over 50% in size
Summary of the method: as §5

[15] = qHTS RealTime-Glo MT Cell Viability Assay in HEK293 cells - 24 hour (AID 1224886)
Summary of the method: as §2

[16] = qHTS RealTime-Glo MT Cell Viability Assay in HEK293 cells - 8 hour (AID 1224887)
Summary of the method: as §3

[17] = A CellTox Green Cytotoxicity Assay to monitor cytotoxicity in HEK293 cells - 16 hour (AID 1224888); note: nearly all actives have a fitted effect of over 35% in size
Summary of the method: as §1

[18] = qHTS RealTime-Glo MT Cell Viability Assay in HepG2 cells - 0 hour (AID 1224889); note: nearly all actives have a fitted effect of over 50% in size
Summary of the method: as §5

[19] = A CellTox Green Cytotoxicity Assay to monitor cytotoxicity in HepG2 cells - 8 hour (AID 1224890); note: nearly all actives have a fitted effect of over 45% in size
Summary of the method: as §4

[20] = A CellTox Green Cytotoxicity Assay to monitor cytotoxicity in HepG2 cells - 0 hour (AID 1224882); note: nearly all actives have a fitted effect of over 35% in size
Summary of the method: as §4
% is set by controls: 0 for no effect and ±100 for the full control effect.

C[C@@]12CCC[C@H]1[C@@H]1CC[C@H]3C[C@@H](O)CC[C@]3(C)[C@H]1CC2
inactive: Potency [1] | Potency [2] | Potency [3] | max response [4] 5.8% | Potency [5] | Potency [6] | Potency [7] | Potency [8] | Potency [9] | Potency [10] | Potency [11] | Potency [12] | Potency [13] | Potency [14] | Potency [15] | Potency [16] | Potency [17] | Potency [18] | Potency [19]

CNC(=O)c1cnn(-c2nc(N)c3ncn([C@@H]4O[C@H](CO)[C@@H](O)[C@H]4O)c3n2)c1
inactive: Potency [1] | Potency [2] | Potency [3] | max response [4] 4.42% | Potency [5] | Potency [6] | Potency [7] | Potency [8] | Potency [9] | Potency [10] | Potency [11] | Potency [20] | Potency [12] | Potency [13] | Potency [14] | Potency [15] | Potency [16] | Potency [17] | Potency [18] | Potency [19]

O=C(O)C[C@H](NC(=O)OCc1ccccc1)C(=O)O
inactive: Potency [1] | Potency [2] | Potency [3] | max response [4] -0.276% | Potency [5] | Potency [6] | Potency [7] | Potency [8] | Potency [9] | Potency [10] | Potency [11] | Potency [20] | Potency [12] | Potency [13] | Potency [15] | Potency [16] | Potency [17]

O=C(O)CCCCCCCCCCCBr
inactive: Potency [1] | Potency [2] | Potency [3] | max response [4] -7.89% | Potency [5] | Potency [6] | Potency [7] | Potency [8] | Potency [9] | Potency [10] | Potency [20] | Potency [12] | Potency [13] | Potency [14] | Potency [15] | Potency [16] | Potency [17] | Potency [18]

O=c1[nH]c2ccc(Cl)cc2o1
inactive: Potency [1] | Potency [2] | Potency [3] | max response [4] -0.887% | Potency [5] | Potency [6] | Potency [7] | Potency [8] | Potency [9] | Potency [10] | Potency [11] | Potency [20] | Potency [12] | Potency [13] | Potency [14] | Potency [15] | Potency [16] | Potency [17] | Potency [18]

O=c1[nH]ncc2ccccc12
inactive: Potency [1] | Potency [2] | Potency [3] | max response [4] 6.19% | Potency [5] | Potency [6] | Potency [7] | Potency [8] | Potency [9] | Potency [10] | Potency [11] | Potency [20] | Potency [12] | Potency [13] | Potency [15] | Potency [16] | Potency [17] | Potency [18] | Potency [19]

c1ccc(C[n+]2cccc3ccccc32)cc1
inactive: Potency [1] | Potency [2] | Potency [3] | max response [4] -28.8% | Potency [5] | Potency [6] | Potency [7] | Potency [8] | Potency [9] | Potency [10] | Potency [11] | Potency [20] | Potency [12] | Potency [13] | Potency [14] | Potency [15] | Potency [16] | Potency [17] | Potency [18] | Potency [19]

Cc1ccc(C(C)(C)O)cc1
inactive: Potency [1] | Potency [2] | Potency [3] | max response [4] -0.324% | Potency [5] | Potency [6] | Potency [7] | Potency [8] | Potency [9] | Potency [10] | Potency [20] | Potency [12] | Potency [13] | Potency [14] | Potency [15] | Potency [16] | Potency [17] | Potency [18] | Potency [19]

CCCCN(CCN(CCCC)C(=O)N1CCOCC1)C(=O)N1CCOCC1
inactive: Potency [1] | Potency [2] | Potency [3] | max response [4] -14% | Potency [5] | Potency [6] | Potency [7] | Potency [8] | Potency [9] | Potency [10] | Potency [11] | Potency [20] | Potency [12] | Potency [13] | Potency [14] | Potency [15] | Potency [16] | Potency [17] | Potency [19]

Cc1cccc(N(C)C(=S)Oc2ccc3c(c2)CCC3)c1
inactive: Potency [1] | Potency [2] | Potency [3] | max response [4] -16.2% | Potency [5] | Potency [6] | Potency [7] | Potency [8] | Potency [9] | Potency [10] | Potency [11] | Potency [20] | Potency [12] | Potency [13] | Potency [15] | Potency [16] | Potency [17] | Potency [18] | Potency [19]

CCOC(=O)c1ccc(OCCN2C[C@H](O)[C@@H](O)[C@H](O)[C@H]2CO)cc1
inactive: Potency [1] | Potency [2] | Potency [3] | max response [4] 1.01% | Potency [5] | Potency [6] | Potency [7] | Potency [8] | Potency [9] | Potency [10] | Potency [11] | Potency [12] | Potency [13] | Potency [14] | Potency [15] | Potency [16] | Potency [17] | Potency [19]

C=CC(C)(CCC=C(C)C)OC(=O)CC(C)C (stereo not drawn)
inactive: Potency [1] | Potency [2] | Potency [3] | max response [4] 7.92% | Potency [5] | Potency [6] | Potency [7] | Potency [8] | Potency [9] | Potency [10] | Potency [11] | Potency [20] | Potency [12] | Potency [13] | Potency [14] | Potency [15] | Potency [16] | Potency [17] | Potency [18] | Potency [19]

CCCCC(CC)CN (stereo not drawn)
inactive: Potency [1] | Potency [2] | Potency [3] | max response [4] 4.35% | Potency [5] | Potency [6] | Potency [7] | Potency [8] | Potency [9] | Potency [10] | Potency [11] | Potency [12] | Potency [13] | Potency [14] | Potency [15] | Potency [16] | Potency [17] | Potency [19]

Cc1[nH]cnc1CN1CCc2c(c3ccccc3n2C)C1=O
inactive: Potency [1] | Potency [2] | Potency [3] | max response [4] -24.4% | Potency [5] | Potency [6] | Potency [7] | Potency [8] | Potency [9] | Potency [10] | Potency [11] | Potency [12] | Potency [13] | Potency [14] | Potency [15] | Potency [16] | Potency [17] | Potency [18] | Potency [19]

Cc1ccc(Cl)c(Nc2ccccc2C(=O)O)c1Cl
inactive: Potency [1] | Potency [2] | Potency [3] | max response [4] -3% | Potency [5] | Potency [6] | Potency [7] | Potency [8] | Potency [9] | Potency [10] | Potency [20] | Potency [12] | Potency [13] | Potency [14] | Potency [15] | Potency [16] | Potency [17] | Potency [18] | Potency [19]

From PubChem BioAssay (Tox21)
